Measurements as given in PubChem BioAssay (NCI).
Compounds without any hit were thinned out: in the full panel of roughly 83,000, 20% have a hit.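 Percent growth is the endpoint: 0 to 100 indicates growth inhibition (40 means 60% inhibition), 0 means no net growth, and negative values indicate cell death.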 A number with no mark means an inactive call. Activity calls are given as the source filed them. The calls were made as follows: active = growth percent below 10; inactive = the rest.

Experiments:
Test in all cases: NCI-60 one-dose screen, 48 h (100 = growth as untreated, 0 = no growth, -100 = all killed)
Conditions in all cases: 10 µM unless noted
[1] = system: HCT-15 colon
[2] = system: HT29 colon
[3] = system: SNB-75 CNS
[4] = system: SNB-19 CNS
[5] = system: U251 CNS
[6] = system: PC-3 prostate
[7] = system: SK-MEL-5 melanoma
[8] = system: UACC-62 melanoma
[9] = system: LOX IMVI melanoma
[10] = system: SK-MEL-28 melanoma
[11] = system: SK-MEL-2 melanoma
[12] = system: EKVX NSCLC
[13] = system: SN12C renal
[14] = system: UO-31 renal
[15] = system: TK-10 renal
[16] = system: ACHN renal
[17] = system: CAKI-1 renal
[18] = system: CCRF-CEM leukemia
[19] = system: MOLT-4 leukemia

| SMILES | growth [1] | growth [2] | growth [3] | growth [4] | growth [5] | growth [6] | growth [7] | growth [8] | growth [9] | growth [10] | growth [11] | growth [12] | growth [13] | growth [14] | growth [15] | growth [16] | growth [17] | growth [18] | growth [19] |
| --- | --- | --- | --- | --- | --- | --- | --- | --- | --- | --- | --- | --- | --- | --- | --- | --- | --- | --- | --- |
| COc1cc2c(cc1[N+](=O)[O-])-c1ccc([N+](=O)[O-])cc1/C2=N/NC(N)=S | 72.3% | 48.7% | 48.7% | 58.8% | 47.1% | 58% | 63.1% | 36.4% | 43.5% | 95.4% | 87.8% | 68.5% | 67.1% | 29.6% | 77.4% | 37.4% | 64.1% | 56.6% | 60.1% |
| Cc1cc(Nc2cccc(C(F)(F)F)c2)n2c(nc3ccccc32)c1C#N | 12.2% | 13.2% | 59.4% | 40.7% | 11.6% | 21.8% | 4.24% (active) | 37.9% | 59.6% | 54.8% | 28.7% | 31.5% | 25.4% | 28.3% | 58.3% | 46.9% | 38.7% | 55.8% | 56.6% |
| Cc1cn(-c2cc(C(=O)Nc3cccc(C#Cc4cccc5[nH]nc(N)c45)c3)cc(C(F)(F)F)c2)cn1 | 57.4% | 18.5% | 65.8% | 76.2% | 54.9% | 75.3% | 24.2% | 12.2% | 11% | 15.8% | 5.21% (active) | 68% | 62.3% | 30.2% | 58.5% | 30.3% | 79.6% | 47.4% | 36.5% |
| NC(=S)N/N=C(/c1ccccc1)c1ccccc1N | 84.7% | 54.8% | 101% | 101% | 95.6% | 67.3% | 92.3% | 93.9% | 96.1% | 109% | 103% | 66.1% | 85% | 62.8% | 103% | 90.6% | 80.9% | 60.2% | 52.7% |
| CCNC(=S)NNC(=O)c1cc2ccc1CCc1ccc(cc1)CC2 | 96.7% | 104% | 89.8% | 100% | 101% | 91.1% | 96.7% | 93.4% | 102% | 101% | 102% | 94.4% | 95.3% | 83.7% | 103% | 107% | 94.9% | 107% | 102% |
| COc1ccc(C(=O)c2cc(C)c(OC)c(C)c2)c(OC)c1N(C(=O)C(Cl)Cl)C(=O)C(Cl)Cl | 7.03% (active) | 1.22% (active) | 56.4% | 26.4% | 19.2% | 18.1% | 0.812% (active) | 38.8% | 20.3% | 49.8% | 27.2% | 56.9% | 35.5% | 37.8% | 43.8% | 22.2% | 43.2% | 10.7% | 22.6% |
| COc1ccc(/C=C\c2nc3ccccc3s2)cc1OP(=O)(O)O | 30% | 104% | -2.05% (active) | 28.8% | 32.6% | 43.5% | 21.8% | 41.5% | 41.5% | 67.4% | 22.2% | 76.8% | 55.4% | 51.5% | 90.3% | 56.9% | 38.5% | 16.8% | 26.3% |
| CC(Oc1ccc(C(=O)NS(=O)(=O)C(C)(C)C)cc1C(F)(F)F)c1ccc(Oc2ccccc2)cn1 (configuration not stated) | 41.5% | 59.5% | 48.1% | 63.8% | 58.1% | 93.8% | 45.1% | 36.7% | 60.1% | 61% | 35.5% | 86.5% | 86.1% | 67.9% | 79.7% | 89.4% | 40.8% | 74.1% | 98.5% |
